Shown is part of a subset that was picked to be rich in hits.
Pf Dd2 inh = qHTS Primary assay for Inhibitors of Plasmodium falciparum Dd2 growth in vitro | P. falciparum Dd2 growth, SYBR Green, 72 h | Potency, µM (titrated, usually from 28.9 µM), actives largely listed as inhibitors | 120,000 compounds, 4.3% hits; active = well fitted inhibition curve with a large enough effect; also: nearly all actives have a fitted effect of over 65% in size
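Readout: SYBR Green fluorescence, 485 nm excitation, 535 nm emission, after ~16 h lysis at 37C. Before that, Dd2-infected red cells (2.5% hematocrit) grew 72 h with compound, 29 uM top final concentration.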
A number is an active result; i = inactive; ! = not active in a repeat; [ ] = another dose, or the depositor's remark.

SMILES	Pf Dd2 inh
Cn1nccc1C(=O)N1CCCC(c2nc(C3CCOCC3)no2)C1 (stereo not given)	i
CN(CC1(CO)CCOCC1)C(=O)c1cc(COc2ccccc2)[nH]n1	i
O=C(c1cnccn1)N1CCc2c(n(Cc3ccccc3)n(-c3ccccc3)c2=O)C1	i
CC(C)CC(=O)NCC1Cn2cccc2C(=O)N1Cc1ccccc1 (stereo not given)	i
Clc1ccc(CN2CCC3(CC2)CC(c2cccnc2)=NO3)cc1	i
COCCC(=O)N[C@@H]1CN(S(C)(=O)=O)C[C@H]1CN(C)C	i
CC(C)NC(=O)C[C@@H]1C[C@H]2O[C@H](CNC(=O)NC3CCC3)[C@@H](O)[C@H]2O1	i
COc1ccc(-c2ccnc(N[C@H]3CO[C@H]4[C@@H]3OC[C@@H]4NS(=O)(=O)c3ccccc3C#N)n2)cc1	i
CC(=O)Nc1ccc(NC(=O)Cn2cccc2-c2nc(-c3ccc(F)cc3)no2)cc1	i
Cc1ccc(-c2ccc3nnc(CNC(=O)C(C)c4ccccc4)n3n2)cc1 (stereo not given)	i
COc1ccc(NC(=O)Nc2ccc(C)n(CC(=O)Nc3cccc(C)c3)c2=O)cc1	i
COC(=O)C1=C(C)N(Cc2cccc(Cl)c2)C(=O)CC1c1ccccc1Cl (stereo not given)	i
Cc1ccccc1Cn1c(SCc2ccc(C(=O)NCc3cccs3)cc2)nc2ccncc21	10µM
CC1CCN(C(=O)Cn2c(-c3cccs3)cc3cc(Cl)ccc32)CC1	i
CCc1nc(-c2c3n(c(=O)n(Cc4cc(F)cc(F)c4)c2=O)CCCC3)no1	i
O=C1NCc2ccccc2CC12CCN(Cc1cc(F)ccc1F)CC2	i
CCCS(=O)(=O)c1c(S(=O)(=O)CCC)c2cc(C(C)(C)C)ccn2c1C(=O)c1ccccc1	2.5µM
COCCNC(=O)c1ccc(OC2CCN(CC3CCOC3)CC2)c(Cl)c1 (stereo not given)	i
Cc1ccncc1C(=O)N1CCOc2c(O)cc(-c3ccccc3C)cc2C1	i
O=c1[nH]ccn1C1CCN(Cc2ccc(OC(F)(F)F)cc2)CC1	i
Cc1ccc(NC(=O)CSc2nc3ccccc3c3nc(CCn4cncc4C)nn23)c(C)c1	i
CCc1c(C(=O)N2CCc3c(c(C(=O)O)nn3CC3CC3)C2)csc1C	i
O=C(c1cccc(Cl)c1)N1CCC2(C1)C(=O)N(CCc1ccccc1)c1ccccc12 (stereo not given)	7.9µM!
CC(C)(C)C(=O)NC1CCN(c2cn[nH]c(=O)c2)CC1	i
COc1ccc(C2Cn3cnc(C(=O)N4CCC(C(=O)Nc5ccc(C)cc5C)CC4)c3CO2)cc1 (stereo not given)	i
SMILES	Pf Dd2 inh
CCn1c2ccccc2c2cc(C(=O)N3CCCCCCNC(=O)CC3)ccc21	i
COc1ccc(-c2noc(Nc3ccc(C)c(C)c3)n2)cc1	i
O=C(c1ccco1)N1CCC(Cc2nc(C3CCOCC3)no2)CC1	i
COCCC(=O)N1CCC2(CC1)CC(Cc1nc(-c3ccncc3)no1)CCO2 (stereo not given)	i
Cc1ccc(Cl)cc1NC(=O)c1oc2ccc(S(=O)(=O)N3CCCCCC3)cc2c1C	i
c1cncc(-c2nnc([C@H]3CCN(Cc4c[nH]c5ccccc45)C3)o2)c1	i
Cc1ccc(NC(=O)c2c(C)oc3ccc(O)c(CN4CCCCCC4)c23)c(C)c1	1.1µM
Cc1ccc(C(=O)N[C@H]2CO[C@H]3[C@@H]2OC[C@H]3OC(=O)Nc2ccc(C(C)C)cc2)cc1	i
CC[C@@]1(C(=O)O)C[C@H](C(=O)N(C)CCCO)[C@H](c2ccc(OC)cc2)N1C	i
O=C(Cc1ccsc1)N1CCC2(CC1)CC(N(Cc1ccccc1)C1CC1)CCO2 (stereo not given)	i
CNC(=O)c1cnn2c1CN([S+](=O)([O-])c1cccc(OC)c1)CC2	i
O=C(Nc1ccc(C2(C(=O)NCc3ccc(F)cc3)CCCCC2)cc1)C1CC1	i
CNC(=O)[C@H]1C[C@H](Oc2cccnc2)CN1S(=O)(=O)c1ccc(OC)cc1	i
Cc1ccc(CN[C@@H]2CO[C@H](CNC(=O)C3CC3)[C@H]2O)cc1	i
Cc1ccc(C(=O)NCC(c2ccc3c(c2)OCO3)N2CCN(c3ccc(F)cc3)CC2)cc1 (stereo not given)	13µM
CCOC(=O)CCNC(=O)NCC(=O)N1CCCCCNC(=O)CC1c1ccccc1 (stereo not given)	i
CCC(=O)N1CCN(c2nc3c(s2)CC(C(=O)Nc2ccc(F)cc2F)CC3)CC1 (stereo not given)	5µM
O=C(C1CCCCC1)N1CCC(OC2CCN(Cc3ccccc3)CC2)CC1	i
CC1=C[C@@H](CNC(=O)CC2(CC(=O)O)CCCC2)[C@H](C(C)C)C[C@H]1Cc1nc2ccccc2n1C	i
COc1ccc(C(=O)N2C[C@@H](F)C[C@H]2C(=O)N2CCCCC2)c(OC)c1	i
CCc1ccc(Cn2nnc(C(=O)Nc3ccc(C)cc3)c2N)cc1	i
COc1cccc(C(=O)N2CCC3(CC2)N=C(c2ccc(Br)cc2)NO3)c1	7.9µM
COC(=O)CNC(=O)C1CCc2nnc(-c3ccc(Cl)nc3)n21 (stereo not given)	i
FC1(F)C[C@@H](c2nnc(C3CC3)o2)N(C2CCOCC2)C1	i
COCCN1CCN(C[C@@H]2C=C(C)[C@H](Cc3nnc(COc4ccc(F)cc4)o3)C[C@H]2C(C)C)CC1	5.01µM
SMILES	Pf Dd2 inh
O=C(Nc1nccs1)C1c2ccccc2C(=O)N(Cc2ccccc2)C12CCCC2 (stereo not given)	i
CN1CCC(N[C@H]2C[C@@H](Cc3cc(C(C)(C)C)on3)C2(C)C)CC1	5µM
CC(C)C[C@@H]1N[C@H](C(=O)NCCOc2ccccc2)Cc2c[nH]c3cccc1c23	13µM
O=C1NC(=NC2CCCCC2)C2(CCN([S+](=O)([O-])c3ccccc3)CC2)N1c1cc(F)cc(F)c1	i
CCS(=O)(=O)N1C[C@@H]2CN(c3nccc(NC)n3)C[C@]2(C(=O)O)C1	i
COCC1CN(C(C)=O)CC12CCN(C(=O)c1cccc(Cl)c1)CC2 (stereo not given)	i
CN(C(=O)Cn1cccc1-c1nc(-c2ccc3c(c2)OCO3)no1)c1ccccc1	i
COc1ccc(C2C(C(=O)OC(C)(C)C)=C(C)N=C3SC=C(CC(=O)NCC4CC4)N32)cc1OC (stereo not given)	i
O=C1[C@@H]2C[C@@H](CN2Cc2ccc(C(F)(F)F)cc2)Oc2ccccc2N1Cc1cccnc1	i
COc1cccc(CN2CCN3C(=O)N(C4CCOCC4)C[C@H]3C2)c1	i
O=C(c1ccoc1)N1CCC(N2C(=O)C(O)C23CCCCC3)CC1 (stereo not given)	i
COc1ccc(-c2nn(C)c3sc(C(=O)Nc4cccc(F)c4)cc23)cc1OC	2.51µM
COc1nc2c(cc1CNC(=O)C1(C)CC1)C(=O)N(CCc1ccccn1)C2	i
O=C(NCCc1ccccc1)c1ccc2c(c1)OCCN(c1ccccc1)C2	10µM
Cc1ccc(Cc2nc3ccccc3nc2SCC(=O)N2CCC(C)CC2)cc1	10µM
COc1ccc(Cl)cc1NC(=O)c1c(NCc2cccs2)sc2c1CCC(C)C2 (stereo not given)	13µM
COC(=O)c1scc(-c2ccc(C)cc2)c1S(=O)(=O)Nc1ccc(NC(C)=O)cc1	i
COc1ccc(CCNC(=O)c2ccc3c(c2)ncn3-c2ccc(C(C)C)cc2)cc1OC	11µM
O=C(NCc1ccccc1F)c1ccc2c(c1)CN(Cc1ccc3c(c1)CCO3)CCO2	i
CCS(=O)(=O)N1CCCCCCN(C)C(=O)CC1	i
CN1CCC(N2CCC[C@@H](O)[C@H](NC(=O)c3ccc(OCC(N)=O)cc3)C2)CC1	i
OCC1(Cc2ccccc2F)CCCN(c2nccc(C(F)(F)F)n2)C1 (stereo not given)	i
COCCOCC(=O)NC1CCN(C(=O)N2CC3CC(C2)[C@H]2CCCC(=O)N2C3)CC1 (stereo not given in full)	i
